# According to the supplement of paper PMC6555819:
# Tests used:
# Assay in all cases: PBM binding z-score (relative to random genomic background probes); higher = stronger binding; sequences stand for … in GC…GCGATTGACAGCGTAGAATGAAGG
# [1] = test system: RARb homodimer (NR concentration 270 nM)
# How it was run: (§1)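 For binding z-scores, the reference was random background probes on custom Agilent 4×180K protein-binding microarrays. These arrays were incubated 1 h with ligand-free nuclear receptor dimers in PBS pH 7.4, 2% milk, 0.02% Triton X-100, 1 mM DTT, 0.2 mg/mL BSA and 0.4 mg/ml salmon testes DNA. Fluorescence was scanned after antibody detection of each partner (one per run) and regression-normalized.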
# [2] = test system: RARg:RXRa (NR concentration 270 nM, RXRa partner concentration 90 nM)
# How it was run: as §1
# [3] = test system: RARg homodimer (NR concentration 270 nM)
# How it was run: as §1
# [4] = test system: RXRa DBDmut IVT, anti-RXR (DBD mutation: RXRa K156A/R161A, NR concentration 90 nM)
# How it was run: as §1
# [5] = test system: RXRa homodimer (NR concentration 180 nM)
# How it was run: as §1
# [6] = test system: THRa:RXRa (NR concentration 90 nM, RXRa partner concentration 90 nM)
# How it was run: as §1
# [7] = test system: THRa homodimer (NR concentration 90 nM)
# How it was run: as §1
# [8] = test system: VDR homodimer (NR concentration 270 nM)
# How it was run: as §1
Sequence,PBM binding z-score [1],PBM binding z-score [2],PBM binding z-score [3],PBM binding z-score [4],PBM binding z-score [5],PBM binding z-score [6],PBM binding z-score [7],PBM binding z-score [8]
CCTCGGAGTACAACAGGAGGTCAGAGCTGCCAGA,2.99,3.01,2.39,1.27,1.86,2.16,0.436,1.47
CGTTACGGGTCACTGACAGGTTATAGCATTTGGA,3.43,5.78,4.8,1.74,5.12,3,0.0977,0.672
GTACCAAGGTGTATAGGTCGTTGATGAGTAGGCG,0.761,0.597,0.288,0.186,0.791,0.249,-0.307,0.945
GGAACGAGGGCATTCGATTTGATAGCATGGCGAT,0.884,1.28,1.49,3.11,1.01,1.09,-0.234,1.9
GCTTACGGGTCAAAGGTTATACCATGAATAGAAT,3.74,6.93,4.71,2.59,9.41,4.17,0.206,1.77
TAGCCTAGGTCAGATCGGGCCTGTATACGCTATA,1.97,2.53,3.21,-0.396,1.29,2.64,-0.216,-0.157
ACTAATAGTTGACTTAGGGCAACCGATACGACGC,0.958,0.412,0.996,0.674,0.408,1.6,0.383,0.15
CGTCCAAGGTCAGCAGGGCAGTGAAAGCGACGTG,4.12,5.28,5.9,2.63,3.74,3.61,1.9,1.02
GCTATTAGTTGAAGGGGCAACCGAATGATTCTCG,0.855,0.206,0.529,0.928,0.206,0.0187,-0.194,0.212
AGAACGAGGGAACGCTGAGTTGATAGCAGAGTAG,-0.725,-0.0293,0.175,-0.477,-0.0289,-0.362,-1.15,0.248
TCTAGTTGGTAACGGAGGTCACACACGACGGGTA,4.04,3.79,3.14,0.917,4.14,3.54,2.41,2.47
TAGCCTAGGTCATTGGGCGAGTATAGTACGCATC,2.6,3.77,4.01,1.2,2.88,2.72,0.571,1.08
GCTGCTAGGTCAACTGATGGTCAGCTTAAGCTCG,3.69,5.24,5.28,1.76,3,3.07,0.988,-0.0541
ACTATTAGTTGAGACGATGGCAACCGATAGGTTG,-0.57,0.459,0.26,0.0509,0.0596,-0.111,-0.705,0.236
TCTAGTTGGTCACGGAGGTTACACACGACGGGTA,2.39,2.29,2.43,0.609,2.16,1.71,0.725,0.629
TCATATAGGTAAATGTTAGGTGAAAGTCCGATCT,0.881,0.623,0.326,2.12,1.09,2.51,1.58,0.982
ACTTCCGGGTCAACGAGGTTATAGCACGCGTATA,3.44,5.17,4.74,2.62,5.76,4.34,2.68,4.34
CCTCGGAGGACAACAGGAGGTCAGGGCTGCCAGA,3.69,3.63,3.49,-0.237,2.24,2.96,1.34,0.949
GCTATTAGTTGAAAGGGCAACTGAATGATTCTCG,1.9,1.45,1.31,0.912,1.25,0.832,-0.217,0.256
TCTTGTAGATCAGCAGGTTAAGTAAGCTGGCCAA,0.124,-0.106,-0.396,0.597,0.384,0.37,-0.0624,-0.499
CAAACTAGGTCACAGAGGTCAAAATCCGTGCGTA,5.16,7.05,7.16,3.22,7.21,4.7,2.77,5.94
TCTAGCAGGCCAGAGGGTCAGTCAAGAGGTACGG,2.16,1.59,1.82,-0.232,1.43,0.734,-0.934,-0.429
TTACGAAGGTGAAGGTCGTTGATCCCTCTGTAGA,1.84,1.38,1.26,0.133,1.93,1.52,0.135,0.942
TCATATACGTAATACAGGTGAAAGTCGGCATCTA,0.8,0.758,0.567,1.76,1.3,0.75,0.27,0.145
ACTAGCAGGCCAAGTTTGGGTCACTCTAACAAAG,2.06,2.24,1.6,-0.0163,0.429,2.39,1.06,0.209
ACTATTAGTTGAGACGAGGGGAACCGATAGGTTG,-0.242,0.21,0.42,0.612,0.177,1.13,-0.473,0.00117
CCTAGTTGGTCTGGAGGTCACACACCGGATATGA,4.22,4.49,3.84,0.895,4.63,3.67,2.69,2.97
ATCGAAAGGTCGAGGTGCGTATAGAGAAAGGGAA,2.47,4.3,4.33,0.96,4.37,1.77,-0.562,0.304
